# Measurements: the supplement of paper PMC7393113
# Values joined by “and” are separate entries in the source; they are usually repeats but may differ in a detail not shown here. Equal entries are not always repeated. ± gives the standard deviation of the averaged measurements.
# Tested on: iBMDM (immortalised mouse bone-marrow-derived macrophages), LPS-stimulated
# Assay: mitochondrial superoxide (MitoSOX fluorescence) fold increase over unstimulated control; higher = more LPS-induced mitochondrial ROS (less inhibition)
# Conditions: inhibitor concentration: 500 nM; LPS: 100 ng/ml; time after LPS: 1 h
# How it was run: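 Values are fold induction of mitochondrial superoxide relative to untreated macrophages, as a mean of replicates. Immortalised mouse bone-marrow-derived macrophages, seeded in triplicate in black 96-well plates, spent 20 h in phenol-red-free 1% FCS/DMEM before a 30 min pretreatment with kinase inhibitors (500 nM). After 10 min loading with 1 μM MitoSox, cells received LPS (100 ng/ml), and fluorescence (510/580 nm) was measured every 60 min for 4 h.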
row,SMILES,mitochondrial superoxide
1,COc1ccc2c(c1)c(C1=C(c3c[nH]c4ccccc34)C(=O)NC1=O)cn2CCCN(C)C,1.23 ± 0.056
2,COc1ccc(CNC(=O)Nc2ncc([N+](=O)[O-])s2)cc1,1.47 ± 0.037
3,CN1CCC(CNc2ccc3ncc(-c4cccc(OC(F)(F)F)c4)n3n2)CC1 [SGI-1776 free base],1.13 ± 0.048
4,S=C(NCc1ccc2c(c1)OCO2)N1CCN(c2ncnc3c2oc2ccccc23)CC1 [Amuvatinib (MP-470)],1.18 ± 0.12
5,COc1ccc(-c2nc(N3CCOCC3)c3sc(CN(C)c4ncc(C(=O)NO)cn4)cc3n2)cn1,1.31 ± 0.095
6,CCn1c(-c2nonc2N)nc2c(C#CC(C)(C)O)ncc(OC[C@H]3CCCNC3)c21,1.3 ± 0.025
7,CNC(=O)CN1CCC(Oc2cc3c(Nc4cccc(Cl)c4F)ncnc3cc2OC)CC1 [AZD8931 (Sapitinib)],1.12 ± 0.041
8,O=C(c1ccc(Nc2nccc(-c3cc4ccccc4s3)n2)cc1)N1CCC(N2CCCC2)CC1 [IKK-16 (IKK Inhibitor VII)],1.08 ± 0.084
9,Oc1ccc2ccccc2c1SSc1c(O)ccc2ccccc12,1.17 ± 0.049
10,CCCS(=O)(=O)Nc1ccc(F)c(C(=O)c2c[nH]c3ncc(Cl)cc23)c1F,1.24 ± 0.15
11,"Cc1[nH]c(/C=C2\C(=O)Nc3ccccc32)c(C)c1CCC(=O)O [TSU-68 (SU6668, Orantinib)]",2.12 ± 0.096

# Same assay, conditions: inhibitor concentration: 500 nM; LPS: 100 ng/ml; time after LPS: 2 h
row,SMILES,mitochondrial superoxide
1,N#CC1(c2ccc(NC(=O)c3cccnc3NCc3ccncc3)cc2)CCCC1 [Apatinib],1.18 ± 0.021
2,Cc1cc2c(F)c(Oc3ncnn4cc(OC[C@@H](C)O)c(C)c34)ccc2[nH]1,1.44 ± 0.11
3,Cc1ccc(C(=O)Nc2ccc(CN3CCN(C)CC3)c(C(F)(F)F)c2)cc1C#Cc1cnc2cccnn12,1.13 ± 0.014
4,Cc1[nH]c(/C=C2\C(=O)Nc3ccc(S(=O)(=O)N(C)c4cccc(Cl)c4)cc32)c(C)c1C(=O)N1CCN(C)CC1,1.4 ± 0.15
5,CN(c1ncccc1CNc1nc(Nc2ccc3c(c2)CC(=O)N3)ncc1C(F)(F)F)S(C)(=O)=O,1.34 and 1.11
6,COc1cc2c(N3CCN(C(=O)Nc4ccc(OC(C)C)cc4)CC3)ncnc2cc1OCCCN1CCCCC1 [Tandutinib (MLN518)],1.77 ± 0.029
7,Cc1[nH]c(/C=C2\C(=O)Nc3ccc(S(=O)(=O)Cc4c(Cl)cccc4Cl)cc32)c(C)c1C(=O)N1CCC[C@@H]1CN1CCCC1,1.61 ± 0.027
8,C#Cc1cccc(Nc2ncnc3cc(OC)c(OCCCCCCC(=O)NO)cc23)c1,1.2 ± 0.047
9,CCC[C@H](NC(=O)/C(C#N)=C/c1cccc(Br)n1)c1ccccc1 [Degrasyn (WP1130)],1.34 ± 0.032
10,Cc1ccc(-n2nc(C(C)(C)C)cc2NC(=O)Nc2ccc(OCCN3CCOCC3)c3ccccc23)cc1 [BIRB 796 (Doramapimod)],1.11 ± 0.024
11,CNC(=O)c1nn(C)c2c1C(C)(C)Cc1cnc(Nc3ccc(N4CCN(C)CC4)cc3)nc1-2,1.38 ± 0.086
12,COc1cc2ncnc(Nc3ccc(F)c(Cl)c3)c2cc1OCCCN1CCOCC1 [Gefitinib (ZD1839)],1.71 ± 0.044
13,Cc1ccccc1CN1C2=NCCN2C(=O)C2=C1CCN(Cc1ccccc1)C2,1.27 ± 0.036
14,O=C(Nc1ccc(OC(F)(F)F)cc1)c1sccc1NCc1ccnc2ccccc12,1.2 ± 0.067
15,Cn1cc(-c2cnn3c(N)c(Br)c([C@@H]4CCCNC4)nc23)cn1,1.4 ± 0.22
16,Cn1cc(-c2ccc3nnc(C(F)(F)c4ccc5ncccc5c4)n3n2)cn1,1.44 ± 0.015
17,Cc1ccccc1-n1c(Cn2nc(-c3cccc(O)c3)c3c(N)ncnc32)nc2cccc(C)c2c1=O,1.34 ± 0.033
18,CC(C)(C)c1cc(NC(=O)Nc2ccc(-c3cn4c(n3)sc3cc(OCCN5CCOCC5)ccc34)cc2)no1 [Quizartinib (AC220)],1.19 ± 0.047
19,Cn1c(Nc2ccc(C(F)(F)F)cc2)nc2cc(Oc3ccnc(-c4ncc(C(F)(F)F)[nH]4)c3)ccc21,1.2 ± 0.097

row,SMILES,mitochondrial superoxide
1,CC(C)(C)n1nc(-c2ccc(Cl)cc2)c2c(N)ncnc21,1.23 ± 0.074
2,O=C1NC(=O)/C(=C/c2ccc3nccc(-c4ccncc4)c3c2)S1,1.23 ± 0.11
3,Nc1nc(Nc2ccc(S(N)(=O)=O)cc2)nn1C(=O)c1c(F)cccc1F,1.13 ± 0.027
4,Cc1ccc(-c2nn(C(C)(C)C)c3ncnc(N)c23)cc1,1.22 ± 0.055
5,COc1ncc(-c2ccc3nccc(-c4ccnnc4)c3c2)cc1NS(=O)(=O)c1ccc(F)cc1F,1.42 ± 0.033
6,N#Cc1c(Oc2ccc(F)c(NC(=O)Cc3cccc(C(F)(F)F)c3)c2)ccc2nc(NC(=O)C3CC3)sc12,1.49 ± 0.076
7,CNC(=O)c1cc(Oc2ccc(NC(=O)Nc3ccc(Cl)c(C(F)(F)F)c3)c(F)c2)ccn1 [Regorafenib (BAY 73-4506)],1.68 ± 0.057
8,COc1ccc2c(c1)c(C1=C(c3c[nH]c4ccccc34)C(=O)NC1=O)cn2CCCN(C)C,1.27 ± 0.043
9,COc1ccc(CNC(=O)Nc2ncc([N+](=O)[O-])s2)cc1,1.54 ± 0.026
10,CN1CCC(CNc2ccc3ncc(-c4cccc(OC(F)(F)F)c4)n3n2)CC1 [SGI-1776 free base],1.22 ± 0.052
11,S=C(NCc1ccc2c(c1)OCO2)N1CCN(c2ncnc3c2oc2ccccc23)CC1 [Amuvatinib (MP-470)],1.21 ± 0.076
12,COc1ccc(-c2nc(N3CCOCC3)c3sc(CN(C)c4ncc(C(=O)NO)cn4)cc3n2)cn1,1.52 ± 0.1
13,CCn1c(-c2nonc2N)nc2c(C#CC(C)(C)O)ncc(OC[C@H]3CCCNC3)c21,1.4 ± 0.027
14,CNC(=O)CN1CCC(Oc2cc3c(Nc4cccc(Cl)c4F)ncnc3cc2OC)CC1 [AZD8931 (Sapitinib)],1.24 ± 0.048
15,O=C(c1ccc(Nc2nccc(-c3cc4ccccc4s3)n2)cc1)N1CCC(N2CCCC2)CC1 [IKK-16 (IKK Inhibitor VII)],1.09 ± 0.087
16,Oc1ccc2ccccc2c1SSc1c(O)ccc2ccccc12,1.22 ± 0.04
17,CCCS(=O)(=O)Nc1ccc(F)c(C(=O)c2c[nH]c3ncc(Cl)cc23)c1F,1.26 ± 0.15
18,"Cc1[nH]c(/C=C2\C(=O)Nc3ccccc32)c(C)c1CCC(=O)O [TSU-68 (SU6668, Orantinib)]",2.2 ± 0.093
